Data on 17 compounds can be found in PubChem BioAssay (NCATS).

A short description of test [1]: qHTS for identification of novel therapeutic agents for treatment of microphthalmiaassociated transcription factor (MiT) renal cell carcinoma (RCC) (AID 1963991). The note with it: CellTiter-Glo, 48 h, stronger effect = lower value. In short, it runs like this:
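Three TFE3-fusion RCC cell lines (UOK109, UOK124, UOK145), 500 cells/well, were exposed to the 1912-compound MIPE 4.0 library for 48 hours at 37 C. Viability was read by CellTiter-Glo luminescence, normalised to DMSO (100%) and empty wells (0%), with 11-concentration curve fits.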

A short description of test [2]: qHTS profiling for inhibitors of Plasmodium falciparum proliferation (AID 504749). Also: nearly all actives have a fitted effect of over 60% in size. Also: potency is read from the fitted curve at half-maximal effect.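 As to activity, negative = inhibition: 0% = DMSO vehicle and full inhibition = artemisinin control.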 The note with it: P. falciparum in erythrocytes, SYBR Green DNA, 72 h. The procedure, abridged: (§1)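 Parasite proliferation within erythrocytes, 72 h exposure. Endpoint: SYBR Green I fluorescence after overnight lysis at room temperature. Controls: 0.29 uM artemisinin, DMSO.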
On the technique in general: In qHTS, concentration-response curves come from the screen itself.

Test [3] deals with 3D7. The test is described as above. The note with it: P. falciparum in erythrocytes, SYBR Green DNA, 72 h; series mostly up to 28.7 µM. In short, it runs like this:
as §1

The test system of test [4] is 7G8. The test is described as above. The note with it: P. falciparum in erythrocytes, SYBR Green DNA, 72 h; series mostly up to 28.7 µM. In short, it runs like this: as §1
Where [5] appears, read: TFE3-RCC UOK109 viability, measured here: UOK109 Z-AUC.
Where [6] appears, read: TFE3-RCC viability, measured here: UOK124 Z-AUC.
The mark [7] stands for this setting: TFE3-RCC viability, measured here: UOK145 Z-AUC.
Setting [8] is: at 28.7 µM (top of the series), parasite line A.
Where [9] appears, read: at 28.7 µM (top of the series), parasite line B.
The mark [10] stands for this setting: at 12.8 µM (top of the series), parasite line A.
The mark [11] stands for this setting: at 12.8 µM (top of the series), parasite line B.

Values joined by “and” are separate entries in the source; they are usually repeats but may differ in a detail not shown here. Equal values may be shown once. Records with an inconclusive call do not appear. Active and inactive are the calls of the source. Calls follow the shape of the dose curve; as a rule, active = well fitted inhibition curve with a large enough effect; inconclusive = small, poorly fitted or top-dose-only effect; inactive = flat fitted curve, though single readings scatter.

As for `Nc1ncnc2c1ncn2[C@@H]1O[C@H](CO)C[C@@H]1O`, the z-score in test [1] (setting [5]) stood at 0.12; in test [1] (setting [6]), 0.223; in test [1] (setting [7]) it was 0.00458.

For `CCN1CCC[C@H]1CNC(=O)c1cc(S(N)(=O)=O)ccc1OC`, the figures for the activity, negative = inhibition in test [2] (setting [8]) and in test [2] (setting [9]) were 7.08% (inactive) and 23% (inactive), respectively. Also, the outcome in test [3] was inactive. In addition, in test [4], the Potency entry is “inactive”.

As to `O=c1ccn([C@@H]2O[C@H](CO)[C@H](O)[C@H]2O)c(=O)[nH]1`, the z-score is 0.533 in test [1] (setting [5]), 0.584 in test [1] (setting [6]) and 0.624 in test [1] (setting [7]).

On to `CCN(CC)C(=O)c1ccc(O)c(OC)c1`, for which the activity, negative = inhibition in test [2] (setting [10]) is 6.06% (inactive); in test [2] (setting [11]) it was 6.5% (inactive); in test [2] (setting [8]), 14.7% (inactive); in test [2] (setting [9]) it was -14.5% (inactive). For the same compound, the compound was classed as inactive in test [3]. Also, the Potency result in test [4] is “inactive”.

For the compound `CN(C)CCC(c1ccccc1)c1ccccn1` (stereo unspecified), the activity, negative = inhibition in test [2] (setting [8]) is 8.91% (inactive); in test [2] (setting [9]), 5.22% (inactive). Also, in test [3], the result was inactive. In addition, in test [4], the Potency is 5.62 µM (active).

As for `O=C(O)Cc1cccc2ccccc12`, the activity, negative = inhibition was 12.1% (inactive) in test [2] (setting [8]) and 6.39% (inactive) in test [2] (setting [9]). For the same compound, the call in test [3] was inactive. Besides, the Potency entry in test [4] is “inactive”.

For the compound `NC(N)=Nc1nc(CSCC/C(N)=N/S(N)(=O)=O)cs1`, the activity, negative = inhibition in test [2] (setting [8]) is -15% (inactive); in test [2] (setting [9]), 4.88% (inactive). For the same compound, the call in test [3] was inactive. Further, in test [4], the Potency result is “inactive”.

Turning to `C[C@@H](O)[C@H]1C(=O)N2C(C(=O)O)=C(S[C@@H]3CN[C@H](C(=O)N(C)C)C3)[C@H](C)[C@H]12`, the activity, negative = inhibition is 10.4% (inactive) in test [2] (setting [8]) and 13.7% (inactive) in test [2] (setting [9]). Besides, the compound was called inactive in test [3]. In test [4], the Potency entry is “inactive”.

Take `CCOC(=O)O[C@]1(C(=O)OCCl)CC[C@@H]2[C@H]3CCC4=CC(=O)C=C[C@]4(C)[C@@H]3[C@@H](O)C[C@@]21C`: the z-score in test [1] (setting [5]) worked out at 0.509; in test [1] (setting [6]), 0.837; in test [1] (setting [7]), 2.11. Also, the activity, negative = inhibition was -7.57% (inactive) in test [2] (setting [8]) and 4.48% (inactive) in test [2] (setting [9]). Further, the call in test [3] was inactive.

Consider `COc1ccccc1N1CCN(CCCNc2cc(=O)n(C)c(=O)n2C)CC1`, for which the activity, negative = inhibition is -3.41% (inactive) and -6.84% (inactive) in test [2] (setting [8]); -11.7% (inactive) and -0.932% (inactive) in test [2] (setting [9]). In addition, the result in test [3] was inactive. Besides, the Potency result in test [4] is “inactive”.

On to `CC(=O)CCCCn1c(=O)c2c(ncn2C)n(C)c1=O`, for which the activity, negative = inhibition in test [2] (setting [10]) was -2.51% (inactive); in test [2] (setting [11]), 2.9% (inactive). Moreover, the result in test [3] was inactive. In addition, the Potency entry in test [4] was “inactive”.

Take `CCN(CC)CCNC(=O)c1ccc(N)cc1`: the figures for the activity, negative = inhibition in test [2] (setting [8]) and in test [2] (setting [9]) were 6.98% (inactive) and 5.88% (inactive), respectively. For the same compound, in test [3], the result was inactive. Also, the Potency result in test [4] was “inactive”.

`CC(=O)c1ccc(S(=O)(=O)NC(=O)NC2CCCCC2)cc1`: the activity, negative = inhibition is 3.57% (inactive) in test [2] (setting [8]) and 7.49% (inactive) in test [2] (setting [9]). For the same compound, the compound was classed as inactive in test [3]. Moreover, the Potency entry in test [4] was “inactive”.

As to `Cc1cccc(C)c1OCC(C)N` (stereo unspecified), the activity, negative = inhibition was 7.67% (inactive) in test [2] (setting [8]) and -7.13% (inactive) in test [2] (setting [9]). Further, the call in test [3] was inactive.

As for `C[C@@H]1CCN(C(=O)CC#N)C[C@H]1N(C)c1ncnc2[nH]ccc12`, the z-score in test [1] (setting [5]) was -0.116; in test [1] (setting [6]), 0.39; in test [1] (setting [7]), -0.115.

For `OC[C@H]1O[C@@H](Oc2cc(O)cc(C=Cc3ccc(O)cc3)c2)[C@H](O)[C@@H](O)[C@H]1O`, the results for the z-score in test [1] (setting [5]), in test [1] (setting [6]) and in test [1] (setting [7]) were 0.664, 0.547 and 1.48, respectively.

Take `C=C1C(=O)OC2C=C(C)CCC=C(C)CCC12` (stereo unspecified): the z-score in test [1] (setting [5]) stood at 0.459; in test [1] (setting [6]) it was 0.643; in test [1] (setting [7]) it was 0.399.
